A word on the viability: it is a read-out of living cells in per cent, often relative to untreated cells.

This note sets out measurements from PubChem BioAssay (NCATS).

Where “and” joins values, the source holds several entries; their conditions need not be identical. Identical values can stand only once. Records with an inconclusive call do not appear. Values without a mark were called inactive. Calls of active or inactive are those of the source. Unless noted, calls follow the shape of the dose curve; as a rule, active = well fitted curve in the direction sought with a large enough effect; inconclusive = small, poorly fitted or top-dose-only effect, or another doubt; inactive = no such curve, though single readings can be large; an effect the other way counts as inactive or inconclusive.

Assay [1] has as its target Aldehyde dehydrogenase, mitochondrial (Homo sapiens) (UniProt P05091). The assay is described as follows: qHTS for Inhibitors of the Aldehyde Dehydrogenase Family (ALDH2) Confirmatory screens (AID 2061303; active = well fitted inhibition curve with a large enough effect; title and protocol of this record describe different tests; also: nearly all actives have a fitted effect of over 45% in size; also: potency is read from the fitted curve at half-maximal effect). On the technique in general: qHTS replaces the single test concentration by a dilution series.
A short description of assay [2]: qHTS for Inhibitors of the Aldehyde Dehydrogenase Family (ALDH1A2, ALDH1A3, ALDH2, ALDH3A1) (AID 2061307). Also: nearly all actives have a fitted effect of over 50% in size. As to Potency: test system not described further here; potency is read from the fitted curve at half-maximal effect.
Assay [3] addresses Retinaldehyde dehydrogenase 3 (Homo sapiens) (UniProt P47895). The assay is described as follows: qHTS for Inhibitors of the Aldehyde Dehydrogenase Family (ALDH1A3) Confirmatory screens (AID 2061311). Also: nearly all actives have a fitted effect of over 60% in size. Also: potency is read from the fitted curve at half-maximal effect.
Assay [4] concerns the target Retinal dehydrogenase 2 (Homo sapiens) (UniProt O94788). Kind of assay: qHTS for Inhibitors of the Aldehyde Dehydrogenase Family (ALDH1A2) Confirmation screens (AID 2061314). Also: nearly all actives have a fitted effect of over 65% in size. Also: potency is read from the fitted curve at half-maximal effect.
Assay [5] has as its target Retinaldehyde dehydrogenase 3 (Homo sapiens) (UniProt P47895). Kind of assay: qHTS for Inhibitors of the Aldehyde Dehydrogenase Family (ALDH1A3) Primary screen (AID 2061315). Also: potency is read from the fitted curve at half-maximal effect.
Assay [6] is described as follows: BET inhibitor-based combinations targeting novel dependencies in MECOM-rearranged (r) AML: OCI-AML3 cell line (AID 2202232). Also: nearly all actives have a fitted effect of over 35% in size. Also: potency is read from the fitted curve at half-maximal effect. Particulars: Potency: OCI-AML3 viability. In a few lines: (§1)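 Luminescent ATP readout (CellTiter-Glo) after 48 hr drug exposure gives viability. Curves span 11 concentrations and are normalized to DMSO and empty wells. Activity is reported as area under the curve and its Z-transform within each cell line.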

Assay [7] is described as follows: BET inhibitor-based combinations targeting novel dependencies in MECOM-rearranged (r) AML: UCSD-AML1 cell line (AID 2202235).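 Also: series mostly up to about 46 µM; plate controls were DMSO vehicle wells for no effect and blank wells for full effect; nearly all actives have a fitted effect of over 40% in size.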 In a few lines:
(§2)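 Luminescent ATP readout (CellTiter-Glo, 15 min at room temperature) after 48 hr drug exposure gave viability. Dose-response curves, normalized to DMSO and empty-well controls, were summarized as area under the curve and its mean-centred Z-score.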

Assay [8] in a line: BET inhibitor-based combinations targeting novel dependencies in MECOM-rearranged (r) AML: AML-194 cell line (AID 2202237;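 also: plate controls were vehicle wells for no effect and wells without cells for full effect; nearly all actives have a fitted effect of over 40% in size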). In a few lines: as §1
Assay [9] has as its target Aldehyde dehydrogenase 1A1 (Homo sapiens) (UniProt P00352). Kind of assay: qHTS for Inhibitors of the Aldehyde Dehydrogenase Family (ALDH1A1) Confirmatory screens (AID 2061316). Also: nearly all actives have a fitted effect of over 65% in size. Also: potency is read from the fitted curve at half-maximal effect.
Assay [10] in a line: BET inhibitor-based combinations targeting novel dependencies in MECOM-rearranged (r) AML: SET-2 cell line (AID 2202231).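 Also: plate controls were DMSO treated cells for no effect and wells without cells for full effect; nearly all actives have a fitted effect of over 35% in size.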 Particulars: SET-2 AML cells viability, CellTiter-Glo luminescence, 48 h; viability: stronger effect = lower value, series mostly up to about 46 µM. The method in brief: as §1
A short description of assay [11]: BET inhibitor-based combinations targeting novel dependencies in MECOM-rearranged (r) AML: MV-4-11 cell line (AID 2202233).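 Also: plate controls were DMSO for no effect and blank wells for full effect; nearly all actives have a fitted effect of over 45% in size.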 The method in brief:
as §2

As for `Cc1c(NC(=O)c2cc3c(s2)CCCC3)cccc1-c1cn(C)c(=O)c(Nc2ccc(C3C(=O)N(C)CCN3C)cc2)n1` (configuration not stated), the Potency entry in assay [1], in assay [4], in assay [5], in [7] and in [8] was “inactive” each time. Further, the Potency in [2] was 10 µM (active); in [3] it was 2 µM (active) and 7.94 µM (active); in [6], 16.6 µM (active).

Regarding `CN(CC(=O)Nc1ccc(N2CCOCC2)cc1)Cc1c(O)ccc2ccccc12`, the Potency in assay [1] is 11.3 µM (active); in assay [2] it was 2.83 µM (active); in assay [3] it was 15.9 µM (active); in [4], 10.1 µM (active); in assay [9], 2.52 µM (active).

On to `CC(C)(C)OC(=O)N1CCN(c2ccc(NCc3cccc(-c4ccc(C#N)cc4)n3)cc2)CC1`, for which the figures for the Potency in assay [1], in assay [2] and in assay [9] were 0.201 µM (active), 0.142 µM (active) and 8.96 µM (active), respectively. In addition, the Potency result in assay [3] and in assay [5] was “inactive” throughout.

With `O=C(Nc1cncc(-c2cccc3ccccc23)c1)c1cccs1`, the Potency result in [1] and in assay [5] was “inactive” each time. Further, the Potency is 5.62 µM (active) in [2] and 20.1 µM (active) in [3].

On to `COc1ccc(S(=O)(=O)Nc2cccc(-c3ccc(N4CCCCCC4)nn3)c2)c(OC)c1`, for which the Potency in assay [1] is 28.2 µM (active); in [2], 28.2 µM (active) and 2.51 µM (active). Besides, the Potency entry in assay [3], in assay [4] and in [9] was “inactive” throughout.

`COc1ccc(N2CCN(c3nc(C(=O)NCc4cccc(C)c4)cs3)CC2)cc1`: the Potency result in assay [1], in assay [3], in assay [4] and in assay [9] was “inactive” in each case. Moreover, in [2], the Potency was 2.51 µM (active).

`Cn1ncc2c(C(=O)NCC(F)F)cc(-c3cccc(C(F)(F)F)c3)nc21`: the Potency result in assay [1], in [2], in [4] and in assay [9] was “inactive” each time. Moreover, the Potency in assay [3] was 0.794 µM (active).

Consider `COc1ccc(-c2ccc(CNc3ccc(N4CCN(C(=O)OC(C)(C)C)CC4)cc3)o2)cc1`, for which the Potency in assay [1] is 1.13 µM (active); in assay [4], 11.3 µM (active); in [9] it was 11.3 µM (active). In addition, the Potency result in assay [2], in assay [3] and in assay [5] was “inactive” throughout.

On to `COc1cccc(-c2ccc(CNc3ccc(N4CCN(C(=O)OC(C)(C)C)CC4)cc3)o2)c1`, for which the Potency in assay [1] is 11.3 µM (active); in assay [2] it was 14.2 µM (active). In addition, the Potency result in assay [3] and in assay [5] was “inactive” each time.

Take `O=C(O)c1cnn(-c2nc3cc(OC(F)(F)F)c(Cl)cc3[nH]2)c1`: the Potency entry in [1], in assay [4], in assay [9], in assay [6], in assay [11] and in assay [7] was “inactive” in each case. For the same molecule, the Potency entry in assay [8] is “inactive”. The Potency in [2] was 13.5 µM (active); in assay [3], 3.18 µM (active); in assay [5], 10 µM (active). Moreover, the viability in assay [10] is 119%.

Regarding `COc1cccc(-c2cc(C(=O)NCC(F)F)c3cnn(C)c3n2)c1`, the Potency result in [1], in assay [2] and in assay [9] was “inactive” in each case. The Potency in assay [3] is 5.01 µM (active).

As to `Oc1ccc(CNc2ccccc2F)c2cccnc12`, the Potency in [1] was 2.83 µM (active); in assay [4], 5.65 µM (active); in assay [9], 2.25 µM (active). Moreover, the Potency entry in assay [2] and in [3] was “inactive” in each case.

For the molecule `O=Cc1c(-c2ccccc2)no[n+]1[O-]`, the Potency in [1] is 14.2 µM (active); in assay [2] it was 0.565 µM (active); in assay [3] it was 4 µM (active); in [4] it was 11.3 µM (active); in assay [9] it was 0.504 µM (active). For the same molecule, the Potency result in assay [5] was “inactive”.

Regarding `COc1ccccc1-c1cc(C(=O)NCc2ccc(C(F)(F)F)cc2)c2cnn(C)c2n1`, the Potency entry in [1], in assay [2], in assay [4] and in assay [9] was “inactive” throughout. For the same molecule, in [3], the Potency was 7.08 µM (active).

On to `O=S(=O)(NCCc1nnc2ccc(SCc3ccc(C(F)(F)F)cc3)nn12)c1ccccc1`, for which the Potency entry in [1], in assay [2], in [4] and in assay [9] was “inactive” in each case. Besides, the Potency in assay [3] was 25.1 µM (active).

For `Cc1ccc2c(c1)-c1c(cnn1CC(=O)N1CCN(c3cccc(C(F)(F)F)c3)CC1)CO2`, the Potency result in assay [1], in assay [3], in assay [4] and in assay [9] was “inactive” in each case. In addition, in [2], the Potency was 10 µM (active).

For the molecule `CCc1ccc(CN2CCC(C(=O)Nc3ccc(Oc4cccnc4)cc3)CC2)o1`, the Potency in assay [1] is 5.01 µM (active). Moreover, the Potency result in assay [2], in assay [3] and in [9] was “inactive” each time.

`O=C(NCc1ccc(F)c(F)c1)c1ccc2nnc(-c3cccc(C(F)(F)F)c3)n2c1`: the Potency result in assay [1], in assay [3], in [4] and in assay [9] was “inactive” each time. In addition, the Potency in [2] is 8.91 µM (active).
